Measured values taken from PubChem BioAssay (NCATS).
Inconclusive results are not listed. Active and inactive are the calls of the source. Unless noted, calls come from the whole dose curve; as a rule, active = well fitted curve in the direction sought with a large enough effect; inconclusive = small, poorly fitted or top-dose-only effect, or another doubt; inactive = no such curve, though single readings can be large; an effect the other way counts as inactive or inconclusive.

Tests used:
[1] = biological target: Glucocorticoid receptor (Homo sapiens) (UniProt P04150); assay: qHTS assay for small molecule agonists of glucocorticoid receptor signaling (AID 588532; active = well fitted curve in the direction sought with a large enough effect in the signal ratio, with a control signal flat; the % refers to the signal ratio;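 note: 100% = dexamethasone at 0.1 µM and 0% = DMSO only wells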); conditions: HeLa MMTV-bla, beta-lactamase ratio, agonist, 18 h; activation: stronger effect = higher value, percent of dexamethasone control, DMSO zero
How it was run: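 HeLa GRE-bla reporter cells; 18 h compound exposure at 37 C; 2 h CCF4 loading at room temperature; fluorescence at 460 and 530 nm; EC50 by Hill equation.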

[2] = biological target: Glucocorticoid receptor (Homo sapiens) (UniProt P04150); assay: qHTS assay for small molecule antagonists of glucocorticoid receptor signaling (AID 588533; active = well fitted inhibition curve with a large enough effect in the signal ratio, with a control signal flat, not every such curve was filed as active; the % refers to the signal ratio; note: % is set by controls: 0 for no effect and ±100 for the full control effect)
How it was run: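 Antagonist-mode qHTS: compound titrations added to GRE-bla HeLa cells, then dexamethasone 2 nM final; 18 h, 37 C. CCF4 FRET fluorescence normalized to dexamethasone and DMSO; IC50 from Hill fit.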

[3] = biological target: Peroxisome proliferator-activated receptor delta (Homo sapiens) (UniProt Q03181); assay: qHTS assay for small molecule agonists of peroxisome proliferator-activated receptor delta signaling (AID 588534; calls by dose curve;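 note: 0% = DMSO basal wells and 100% = positive control agonist at 10 µM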)
How it was run: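 Titration series tested in agonist mode on beta-lactamase reporter cells; 18 hrs at 37 C after a 5 hr pre-incubation. Readout: CCF4 fluorescence, 2 hrs RT. Hill equation gives EC50 and maximal response.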

[4] = qHTS assay for small molecule antagonists of peroxisome proliferator-activated receptor delta signaling (AID 588535); conditions: HEK293T PPARd-UAS-bla, beta-lactamase FRET ratio, 18 h; 460 nm channel;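 note: cells co-treated with a PPAR-delta agonist as stimulator during compound exposure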
How it was run: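 Beta-lactamase reporter read-out (405 nm excitation, 460/530 nm emission) after CCF4 loading for 2 hrs at RT. HEK293T PPAR-delta-UAS-bla cells, 2% charcoal/dextran FBS, compounds for 18 hrs at 37 C. Hill fit gave IC50 and efficacy.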

[5] = biological target: Vitamin D3 receptor (Homo sapiens) (UniProt P11473); assay: qHTS assay for small molecule antagonists of vitamin D receptor signaling (AID 588541; calls by dose curve;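 note: receptor activated by calcitriol during compound treatment; series mostly up to about 77 µM; % is set by controls: 0 for no effect and ±100 for the full control effect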)
How it was run: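 VDR-UAS-bla HEK293T cells in 2% charcoal-stripped FBS were stimulated with 1-alpha,25-dihydroxyvitamin D3 (3 nM final) plus compound for 16 h at 37 C. The beta-lactamase CCF4 readout was normalized to 50 nM agonist and DMSO, and Hill fits gave IC50.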

[6] = biological target: Retinoic acid receptor RXR-alpha (Homo sapiens) (UniProt P19793); assay: qHTS assay for small molecule agonists of retinoid X receptor alpha signaling (AID 588544; calls by dose curve;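 note: 0% = DMSO basal wells and 100% = reference agonist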)
[7] = biological target: Thyroid hormone receptor beta (Homo sapiens) (UniProt P10828); assay: qHTS assay for small molecule agonists of thyroid hormone receptor beta signaling (AID 588545; calls by dose curve;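 note: 0% = DMSO only and 100% = 10 nM T3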)
How it was run: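 Efficacy and EC50 values derive from Hill fits of qHTS titration data, normalized to 10 nM T3 and DMSO-only wells. HEK 293 reporter cells were stimulated for 18 hrs at 37 C, with beta-lactamase activity measured by CCF4 fluorescence.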

[8] = qHTS assay for small molecule antagonists of retinoid X receptor alpha signaling (AID 588546; active = well fitted inhibition curve with a large enough effect in the signal ratio, with a control signal flat, not every such curve was filed as active; the % refers to the signal ratio;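 note: cells stimulated with 9-cis-retinoic acid as agonist; % is set by controls: 0 for no effect and ±100 for the full control effect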); conditions: HEK293T RXRa-UAS-bla, beta-lactamase ratio, antagonist mode; measured here: W530 green channel, cytotoxicity proxy
How it was run: (§1)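 Beta-lactamase reporter inhibition, read as CCF4 fluorescence ratio (ex 405, em 460/530 nm) after 2 h at RT. HEK293T UAS-bla cells, 2500/well, were stimulated with 9-cis-RA at 500 or 100 nM final alongside test compound for 18 h at 37 C.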

[9] = biological target: Retinoic acid receptor RXR-alpha (Homo sapiens) (UniProt P19793); assay: as above; conditions: HEK293T RXRa-UAS-bla, beta-lactamase ratio, antagonist mode
How it was run: as §1

[10] = biological target: Thyroid hormone receptor beta (Homo sapiens) (UniProt P10828); assay: qHTS assay for small molecule antagonists of thyroid hormone receptor beta signaling (AID 588547; active = well fitted inhibition curve with a large enough effect in the signal ratio, with a control signal flat, not every such curve was filed as active; the % refers to the signal ratio;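 note: cells stimulated with 0.4 nM T3 agonist during compound exposure; series mostly up to about 77 µM; % is set by controls: 0 for no effect and ±100 for the full control effect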); conditions: TR-UAS-bla HEK293, beta-lactamase ratio, antagonist mode, 18 h
How it was run: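 TR-UAS-bla GripTite HEK293 cells in 2% charcoal/dextran FBS medium; compounds 0.59 nM to 92 uM with T3 at 0.4nM final, 18 h at 37 C. Beta-lactamase read by CCF4 fluorescence (460/530 nm); Hill fits gave IC50 and efficacy.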

[11] = qHTS assay for small molecule activators of the p53 signaling pathway (AID 651743; active = well fitted activation curve with a large enough effect in the signal ratio, not every such curve was filed as active; the % refers to the signal ratio; note: potency is the fitted concentration of half-maximal effect; for activation: series mostly up to about 92 µM; % of control where 0% means no effect); conditions: HCT-116 p53RE-bla, beta-lactamase FRET ratio, 16 h; activation: stronger effect = higher value
How it was run: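 Reporter: beta-lactamase driven by p53 response elements, stably integrated in HCT-116 cells. Cells seeded at 4,000/well, 5 h preincubation, compound (DMSO) 16 h at 37 C; B/G FRET substrate 2 h RT; fluorescence intensity read.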

[12] = qHTS assay for environmental chemicals that activate the Aryl hydrocarbon Receptor (AhR) signaling pathway (AID 651777); conditions: 1A2-DRE human hepatoma cells, luciferase, 24 h; activation: stronger effect = higher value; note: % of control where 0% means no effect; nearly all actives have a fitted effect of over 15% in size
How it was run: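 Concentration–response screening used 1,200 1A2-DRE cells per well, 24 hr compound exposure (37 C, 5% CO2), and One-Glo luminescence as the AhR-driven CYP1A2 reporter signal.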

[13] = biological target: Peroxisome proliferator-activated receptor alpha (Homo sapiens) (UniProt Q07869); assay: qHTS assay for small molecule agonists of the peroxisome proliferator-activated receptor alpha (PPARalpha) signaling pathway (AID 651778); conditions: PathHunter PPARalpha complementation, chemiluminescence, 6 h; max response: stronger effect = higher value; note: % of control where 0% means no effect
How it was run: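 Enzyme-fragment complementation assay in which ligand-bound PPARalpha translocates and forms an active enzyme that generates chemiluminescence. Cells were plated overnight, exposed to compound for 6 hr at 37 C, and then given detection reagent for 60 min at room temperature.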

[14] = qHTS assay for small molecule agonists of the antioxidant response element (ARE) signaling pathway measured by Nrf2-dependant transcriptional activity (AID 720636; active = well fitted curve in the direction sought with a large enough effect in the repeat runs; an effect the other way counts as inactive or inconclusive;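 note: HepG2 cells with an ARE-driven luciferase reporter; % of control where 0% means no effect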)
How it was run: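 Attachment 6 hr at 37 C, then compound versus DMSO vehicle for 16 hr in ARE-luc HepG2 cells (1% dialyzed FBS); luminescence recorded 30 min after ONE-Glo addition at room temperature.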

[15] = qHTS assay for small molecule agonists of the antioxidant response element (ARE) signaling pathway measured by Nrf2-dependant transcriptional activity - cell viability counter screen (AID 720653; active = well fitted curve in the direction sought with a large enough effect in the repeat runs; an effect the other way counts as inactive or inconclusive; note: % is set by controls: 0 for no effect and ±100 for the full control effect); conditions: ARE-bla HepG2 viability, CellTiter-Glo ATP luminescence, 16 h; max response: stronger effect = lower value
How it was run: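 ARE-bla HepG2 cells treated with compounds for 16 h at 37C; this counter screen measures viability as intracellular ATP by CellTiter-Glo luminescence after 30 min at room temperature.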

[16] = qHTS assay for cell viability of HEK293 cells (AID 743288); conditions: ATP luminescence (CellTiter-Glo), 18 h; max response: stronger effect = lower value; note: % is set by controls: 0 for no effect and ±100 for the full control effect; nearly all actives have a fitted effect of over 50% in size
How it was run: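 Quantitative high-throughput screen: compounds were pinned onto parental HEK293 cells (2,000 per well) after a minimum 5 h settling at 37 C, incubated 18 h at 37 C, and intracellular ATP measured by luciferase luminescence.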

[17] = qHTS assay for cell viability of the p53RE-bla HCT-116 cell line (AID 743292); note: % is set by controls: 0 for no effect and ±100 for the full control effect; nearly all actives have a fitted effect of over 55% in size
How it was run: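 Compound-exposed HCT-116 (p53RE-bla) cells, 4,000 per well, were kept 16 h at 37 C following a 5 h preincubation. Cell number was estimated from total ATP by CellTiter-Glo luminescence read after 30 min at room temperature.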

[18] = biological target: Nuclear receptor subfamily 1 group I member 2 (Rattus norvegicus) (UniProt Q9R1A7); assay: qHTS assay for small molecule activators of the rat pregnane X receptor (rPXR) signaling pathway (AID 651751; call rule not given here; note: 0% is about no effect); conditions: rPXR reporter cells, luciferase (One-Glo), 24 h
[19] = qHTS assay for small molecule activators of the nuclear factor-kappa B (NF-kB) signaling pathway (AID 651749; active = well fitted activation curve with a large enough effect in the signal ratio; the % refers to the signal ratio; note: series mostly up to about 77 µM; % of control where 0% means no effect); conditions: NF-kB-bla ME-180 cells, beta-lactamase FRET ratio, 16 h; activation: stronger effect = higher value
How it was run: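 NF-kB-bla ME-180 cells, 2,000/well; 23 nL compound or DMSO pinned; 16 hr, 37C/5% CO2; beta-lactamase FRET read-out.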

[20] = biological target: Vitamin D3 receptor (Homo sapiens) (UniProt P11473); assay: qHTS assay for small molecule agonists of vitamin D receptor signaling (AID 588543; calls by dose curve;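 note: 0% = DMSO basal and 100% = reference agonist control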)
How it was run: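 qHTS in agonist mode: compound titrations stimulate a VDR-driven β-lactamase reporter in HEK293T cells over 16 h at 37 °C. Response normalized to 50 nM 1α,25-dihydroxyvitamin D3 = 100%, DMSO = 0%; Hill fitting gives EC50 and maximal response.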

Sequence of Vitamin D3 receptor (Homo sapiens) (P11473 whole entry, looked up): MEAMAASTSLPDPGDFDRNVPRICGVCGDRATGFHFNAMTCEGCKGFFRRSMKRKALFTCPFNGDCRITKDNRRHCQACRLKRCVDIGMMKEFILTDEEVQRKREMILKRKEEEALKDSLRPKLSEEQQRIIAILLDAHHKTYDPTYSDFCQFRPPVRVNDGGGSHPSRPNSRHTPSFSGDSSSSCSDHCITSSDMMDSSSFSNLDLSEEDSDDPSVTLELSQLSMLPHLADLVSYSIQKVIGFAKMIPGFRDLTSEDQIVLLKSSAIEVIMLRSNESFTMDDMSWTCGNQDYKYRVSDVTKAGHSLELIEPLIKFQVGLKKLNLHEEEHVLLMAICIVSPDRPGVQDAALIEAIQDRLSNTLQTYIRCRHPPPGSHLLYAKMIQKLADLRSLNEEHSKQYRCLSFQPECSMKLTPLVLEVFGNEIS
Sequence of Glucocorticoid receptor (Homo sapiens) (P04150 whole entry, looked up): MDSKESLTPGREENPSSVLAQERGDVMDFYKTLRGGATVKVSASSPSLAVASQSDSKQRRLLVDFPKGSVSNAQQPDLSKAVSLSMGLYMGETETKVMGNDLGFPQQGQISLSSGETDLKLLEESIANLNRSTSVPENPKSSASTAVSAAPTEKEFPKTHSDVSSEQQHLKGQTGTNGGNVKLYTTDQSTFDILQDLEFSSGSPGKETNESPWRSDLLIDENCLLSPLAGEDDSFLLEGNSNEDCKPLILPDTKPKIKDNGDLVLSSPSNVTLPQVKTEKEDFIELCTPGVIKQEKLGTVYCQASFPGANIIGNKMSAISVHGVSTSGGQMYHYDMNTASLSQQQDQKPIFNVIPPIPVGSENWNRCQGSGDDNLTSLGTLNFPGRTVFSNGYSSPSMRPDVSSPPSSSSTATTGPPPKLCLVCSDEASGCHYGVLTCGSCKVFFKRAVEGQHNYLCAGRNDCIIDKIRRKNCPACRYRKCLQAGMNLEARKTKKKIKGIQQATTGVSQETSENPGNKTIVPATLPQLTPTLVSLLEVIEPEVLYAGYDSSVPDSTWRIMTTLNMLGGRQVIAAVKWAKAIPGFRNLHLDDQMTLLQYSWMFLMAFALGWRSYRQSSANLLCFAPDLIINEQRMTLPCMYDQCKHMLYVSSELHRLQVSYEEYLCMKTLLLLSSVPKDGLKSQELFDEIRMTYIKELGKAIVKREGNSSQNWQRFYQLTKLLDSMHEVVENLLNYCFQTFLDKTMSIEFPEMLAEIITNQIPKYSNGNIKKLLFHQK
Sequence of Retinoic acid receptor RXR-alpha (Homo sapiens) (P19793 whole entry, looked up): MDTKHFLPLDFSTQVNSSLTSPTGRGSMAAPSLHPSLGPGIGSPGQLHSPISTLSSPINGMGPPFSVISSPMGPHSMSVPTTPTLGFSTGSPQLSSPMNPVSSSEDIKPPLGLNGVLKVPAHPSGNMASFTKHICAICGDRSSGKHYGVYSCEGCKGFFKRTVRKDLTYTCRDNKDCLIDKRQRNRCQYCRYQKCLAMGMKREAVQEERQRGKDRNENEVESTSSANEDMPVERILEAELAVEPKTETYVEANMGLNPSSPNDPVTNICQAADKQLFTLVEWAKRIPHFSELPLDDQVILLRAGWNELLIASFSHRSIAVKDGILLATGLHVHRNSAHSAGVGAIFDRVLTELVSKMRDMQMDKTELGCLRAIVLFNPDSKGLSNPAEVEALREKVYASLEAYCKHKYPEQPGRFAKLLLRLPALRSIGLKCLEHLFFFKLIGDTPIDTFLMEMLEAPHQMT
Sequence of Nuclear receptor subfamily 1 group I member 2 (Rattus norvegicus) (Q9R1A7 whole entry, looked up): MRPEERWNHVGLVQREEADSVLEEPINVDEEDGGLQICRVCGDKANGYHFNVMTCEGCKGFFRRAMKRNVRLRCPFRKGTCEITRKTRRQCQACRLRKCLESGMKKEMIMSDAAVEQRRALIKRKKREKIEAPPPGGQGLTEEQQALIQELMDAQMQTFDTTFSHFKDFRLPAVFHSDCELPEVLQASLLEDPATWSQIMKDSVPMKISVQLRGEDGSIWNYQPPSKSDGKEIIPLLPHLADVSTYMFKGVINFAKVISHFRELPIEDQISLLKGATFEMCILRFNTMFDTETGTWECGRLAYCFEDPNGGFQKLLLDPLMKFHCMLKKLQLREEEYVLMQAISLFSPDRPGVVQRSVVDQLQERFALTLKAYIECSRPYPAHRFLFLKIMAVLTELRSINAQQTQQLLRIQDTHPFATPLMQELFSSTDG
Sequence of Thyroid hormone receptor beta (Homo sapiens) (P10828 whole entry, looked up): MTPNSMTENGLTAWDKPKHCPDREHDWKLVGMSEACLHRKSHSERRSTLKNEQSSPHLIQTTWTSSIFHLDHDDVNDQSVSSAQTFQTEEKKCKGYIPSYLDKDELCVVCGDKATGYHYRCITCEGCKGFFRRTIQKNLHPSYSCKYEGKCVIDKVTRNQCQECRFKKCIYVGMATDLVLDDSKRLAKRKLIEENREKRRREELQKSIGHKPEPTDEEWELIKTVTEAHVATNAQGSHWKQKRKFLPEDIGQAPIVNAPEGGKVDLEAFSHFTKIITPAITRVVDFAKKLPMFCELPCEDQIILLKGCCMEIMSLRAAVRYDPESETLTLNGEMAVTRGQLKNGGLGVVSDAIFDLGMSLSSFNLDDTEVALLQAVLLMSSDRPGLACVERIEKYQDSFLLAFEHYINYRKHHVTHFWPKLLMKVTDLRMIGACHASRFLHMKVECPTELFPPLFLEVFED
Sequence of Peroxisome proliferator-activated receptor alpha (Homo sapiens) (Q07869 whole entry, looked up, the tested form may be a part): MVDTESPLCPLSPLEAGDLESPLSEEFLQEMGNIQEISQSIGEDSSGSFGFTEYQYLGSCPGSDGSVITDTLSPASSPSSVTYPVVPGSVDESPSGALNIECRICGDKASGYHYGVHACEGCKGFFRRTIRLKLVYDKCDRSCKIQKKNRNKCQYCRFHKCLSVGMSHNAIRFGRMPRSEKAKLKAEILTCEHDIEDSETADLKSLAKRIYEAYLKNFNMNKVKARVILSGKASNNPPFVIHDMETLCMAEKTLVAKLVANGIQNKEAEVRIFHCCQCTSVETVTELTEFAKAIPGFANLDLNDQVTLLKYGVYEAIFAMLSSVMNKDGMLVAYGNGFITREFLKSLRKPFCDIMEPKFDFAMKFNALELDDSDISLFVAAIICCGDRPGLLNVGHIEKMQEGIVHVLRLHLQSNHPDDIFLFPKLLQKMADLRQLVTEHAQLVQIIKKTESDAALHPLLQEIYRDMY
Sequence of Peroxisome proliferator-activated receptor delta (Homo sapiens) (Q03181 whole entry, looked up): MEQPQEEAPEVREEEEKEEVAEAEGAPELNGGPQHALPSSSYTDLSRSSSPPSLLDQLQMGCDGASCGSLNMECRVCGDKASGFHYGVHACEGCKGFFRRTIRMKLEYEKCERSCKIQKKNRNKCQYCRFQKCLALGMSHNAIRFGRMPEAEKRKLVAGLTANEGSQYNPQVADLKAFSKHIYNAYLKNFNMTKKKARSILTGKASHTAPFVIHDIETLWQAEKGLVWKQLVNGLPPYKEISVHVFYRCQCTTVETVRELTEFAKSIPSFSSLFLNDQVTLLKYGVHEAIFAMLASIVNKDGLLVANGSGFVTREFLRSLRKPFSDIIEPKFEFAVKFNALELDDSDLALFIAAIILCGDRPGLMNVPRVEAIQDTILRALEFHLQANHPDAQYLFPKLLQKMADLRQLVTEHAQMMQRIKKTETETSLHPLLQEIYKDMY

N#CCNC(=O)c1cnccc1C(F)(F)F
-6.46%: max response [8]
-20.3%: max response [4]
inactive: activation [1] 0.151% | Potency [2] | outcome [3] | Potency [5] | Potency [6] | Potency [7] | max response [9] -7.71% | activity change % (negative = inhibition) [10] 15.2% | activation [11] -2.69% | activation [12] 1.26% | max response [13] -0.401% | Potency [14] | max response [15] -0.0757% | max response [16] -6.61% | Potency [17] | max response [18] 3.48%

CO/N=C(/C(=O)OC)c1ccccc1COc1ccccc1C
active: Potency [11] 25.1 µM
inactive: activation [1] -0.293% | Potency [6] | Potency [7] | activity change % (negative = inhibition) [10] -29.5% | activation [19] -0.43% | activation [12] 13.1% | max response [13] 5.1% | Potency [14] | max response [15] -19.8% | max response [16] -26.1% | Potency [17]

N#CN=C1SCCN1Cc1ccc(Cl)nc1
inactive: activation [1] 0.0374% | outcome [3] | Potency [6] | Potency [7] | max response [9] -3.64% | activity change % (negative = inhibition) [10] -1.19% | activation [11] 1.82% | activation [12] 1.96% | max response [13] -1.13% | Potency [14] | max response [15] -4.44% | max response [16] 1.43% | Potency [17] | max response [18] 2.62%
-7.22%: max response [8]
8.04%: max response [4]

CCCCOC(=O)[C@@H](C)Oc1ccc(Oc2ccc(C#N)cc2F)cc1
13.4%: max response [8]
inactive: activation [1] -11.2% | Potency [2] | outcome [3] | outcome [20] | Potency [6] | Potency [7] | max response [9] 12.7% | activity change % (negative = inhibition) [10] 0.16% | activation [12] -2.2% | max response [13] 5.77% | Potency [14] | max response [15] -7.64% | max response [16] 2.82% | max response [18] 1.04%

Brc1ccc(Oc2ccccc2)cc1
inactive: activation [1] 1.51% | Potency [2] | outcome [3] | Potency [5] | outcome [20] | Potency [6] | max response [9] 1.13% | activity change % (negative = inhibition) [10] -9.48% | activation [11] 1.17% | activation [19] -2.79% | activation [12] -0.643% | max response [13] -0.584% | Potency [14] | max response [15] -10.2% | max response [16] -5.38% | Potency [17] | max response [18] -2.47%
-7.34%: max response [8]
2.82%: max response [4]

CCSCCSP(=O)(OC)OC
inactive: activation [1] 8.21% | Potency [2] | outcome [3] | outcome [20] | Potency [6] | Potency [7] | max response [9] -0.524% | activity change % (negative = inhibition) [10] 4.21% | activation [19] -0.99% | max response [13] -0.363% | Potency [14] | max response [16] -1.87% | Potency [17] | max response [18] -1.46%
-10.5%: max response [4]
-9.27%: max response [8]

CCC(C)Nc1c([N+](=O)[O-])cc(C(C)(C)C)cc1[N+](=O)[O-] (stereo not given)
inactive: activation [1] -11.2% | Potency [2] | Potency [5] | outcome [20] | Potency [6] | Potency [7] | activation [12] 5.25% | max response [13] 8.22% | max response [15] 11% | max response [16] -2.45%
-21.7%: max response [4]

COC(=O)/C=C(\C)OP(=O)(OC)OC
inactive: activation [1] -1.06% | Potency [2] | outcome [3] | Potency [5] | Potency [6] | Potency [7] | max response [9] -10.3% | activation [11] -3.2% | max response [13] -1.45% | Potency [14] | max response [15] 12.7% | max response [16] -3.83% | Potency [17] | max response [18] -0.069%
-19.7%: max response [8]
-21.6%: max response [4]

O=S(=O)(c1ccc(Cl)cc1)c1cc(Cl)c(Cl)cc1Cl
inactive: activation [1] 0.889% | Potency [2] | Potency [5] | outcome [20] | Potency [7] | activity change % (negative = inhibition) [10] 6.33% | activation [11] 8.22% | activation [19] 1.59% | activation [12] -2.98% | max response [13] -3.59% | Potency [14] | max response [15] -29.2% | max response [16] -31.9% | Potency [17]

CC1(C)C(C(=O)OC(C#N)c2cccc(Oc3ccccc3)c2)C1(C)C (stereo not given)
-18.6%: max response [8]
27.8%: max response [4]
inactive: outcome [3] | Potency [5] | outcome [20] | Potency [6] | activity change % (negative = inhibition) [10] 2.17% | activation [11] -5.39% | activation [19] 2.53% | activation [12] -0.509% | max response [13] -0.276% | Potency [14] | max response [15] -19.4% | max response [16] -11.3% | Potency [17]

N#CC(CCc1ccc(Cl)cc1)(Cn1cncn1)c1ccccc1 (stereo not given)
inactive: activation [1] -4.45% | Potency [2] | outcome [20] | Potency [7] | max response [9] -64.1% | activation [11] 0.949% | activation [19] 2.24% | activation [12] 3.22% | max response [13] -0.149% | Potency [14] | max response [15] -21.6% | max response [16] -24.7% | Potency [17]
6.94%: max response [8]

CCNc1nc(Cl)nc(NC(C)(C)C)n1
inactive: Potency [2] | outcome [3] | Potency [5] | Potency [7] | activity change % (negative = inhibition) [10] -28% | activation [19] -1.02% | activation [12] 6.82% | max response [13] 0.909% | Potency [14] | max response [15] -4.66% | max response [16] -13.7% | Potency [17] | max response [18] 4.19%
33.2%: max response [4]
